The values below come from ChEMBL document CHEMBL4513216, “Probing the Open Global Health Chemical Diversity Library for Multistage-Active Starting Points for Next-Generation Antimalarials” (ACS Infect Dis, 2020).

Out of some 65,000 compounds screened, about 2,100 (3.2%) showed an effect of 50% or more. The median lay at about -52%. What follows is part of a selection rich in strong results, with near analogues and random picks from the rest.

For the experiment, the system named is Plasmodium falciparum. Kind of experiment: Screen against P. falciparum Asexual Blood Stage (ABS), at 5uM. It counts as functional, Dd2. The following applies: tested at 5 uM.
As to `Cc1nnc(N2CCCC3(CN(Cc4ccc(F)cc4)CCO3)C2)o1` (stereo not drawn), the INHIBITION turned out to be -65.4%.
With `CN(Cc1ccc(N(C)C)cc1)C(=O)c1cc2c([nH]c1=O)CCCC2=O` the figure was 50.8%.
With `CS(=O)(=O)NCc1nnc2n1CCN(Cc1ccncc1)C2` the figure was -3.62%.
In the case of `CNS(=O)(=O)CCCN1CCCCCC1c1ccc(C)o1` (stereo not drawn), the INHIBITION stood at 10.3%.
`Clc1cc(NCc2ncc[nH]2)nc2[nH]ccc12`: the INHIBITION is recorded as -48.4%.
With `Cc1cccc(-c2noc(Cn3nc(C(N)=O)ccc3=O)n2)c1` the figure was -165%.
With `Cc1cc(CN2CCC3(CC2)CC(Nc2ncccn2)CO3)nn1C` (stereo not drawn) the figure was -8.44%; with `O=C(NCCCn1ccnc1)N1CCCC1c1ccncc1` (stereo not drawn), -65.7%; with `Cc1ccc(S(=O)(=O)N2C[C@H](C3CC3)[C@@H](N)C2)cc1F`, 14.8%.
For the compound `Cc1cccc(CN2CCC3(CCCN(Cc4cnn(C)c4)C3)C2)n1` (stereo not drawn), the INHIBITION is reported as -21.5%.
With `Cc1cc(S(=O)(=O)N2CCC(S(C)(=O)=O)C2)ccc1F` (stereo not drawn) the figure was -22.2%.
Turning to `C=C1C(C)(C)[C@@H]2CC[C@]1(C(=O)N1CCC(n3cc(CO)nn3)CC1)C2`, the INHIBITION is -90.8%.
With `Cc1nc(SC2CCN(c3sccc3C#N)C2=O)oc1C` (stereo not drawn) the figure was -137%; with `Cc1nn(CC(F)F)c2c1c(C(F)F)cc(=O)n2CC(=O)O`, -111.45%; with `Cn1cc(CN2CCCN(C(=O)c3cc(Cl)cn3C)CC2)cn1`, -7.21%.
With `CC(C)NC(=O)CN1CCC(c2cccc(F)c2)C1` (stereo not drawn) the figure was 54.9%; with `Cc1cc(N2CCN(C(=O)c3cc(Cl)c[nH]3)CC2)nc(C(C)C)n1`, 13%; with `Cn1cc(CN2CCc3nc(-c4ccccn4)nc(O)c3C2)cn1`, -3.83%.
In the case of `COCC1CN(S(=O)(=O)Cc2ccccc2)Cc2c1cnn2C` (stereo not drawn), the INHIBITION is on record as -54.3%.
On to `CN(C)C(=O)N1CCC2(CCCN(CCOc3ccccc3)C2)C1` (stereo not drawn), for which the INHIBITION is 40.1%.
With `CCc1cc(N2CCC3(CCCNC3=O)C2)nc(N2CCOCC2)n1` (stereo not drawn) the figure was -56.1%; with `CC1CCCN1C1CCN(C(=O)c2cccc(-c3ccoc3)c2)CC1` (stereo not drawn), 53.6%.
With `Cc1cnc(C(=O)N2Cc3cc(Cl)ccc3OC3(CCOCC3)C2)cn1` the figure was -30.5%; with `Cn1ccnc1SCCNC1CCN(c2nc3ccccc3s2)CC1`, 59.7%.
On to `CN(Cc1noc(C(C)(C)C)n1)Cc1ccccc1N1CCCC1`, for which the INHIBITION is 16.2%.
With `COc1cc(CNCc2ccco2)ccc1OCCO` the figure was -66.2%; with `O=c1ccc2c([nH]1)CCC(NCc1ccc3c(c1)OCO3)C2` (stereo not drawn), -104%.
With `COCC(=O)N1CCCC(COc2ccccc2C)C1` (stereo not drawn) the figure was -71%; with `O=C(NCc1nncn1-c1ccccc1)C1CCCCC1`, -107%.
With `CO[C@H]1CCN(Cc2ccoc2)C[C@@H]1Cc1ccccc1` the figure was 67.3%; with `c1cnc2c(c1)cc([C@H]1CCCO1)n2CCN1CCCC1`, 21.4%; with `O=C(NCc1ccccn1)[C@@]12CCO[C@@H]1CCN(Cc1ccccn1)C2`, -75.4%.
As to `Cc1ccsc1CN(Cc1ccccn1)CC(C)C`, the INHIBITION was -56.9%.
With `CC(C)(C)c1nccc(N2CCC(OCCN3CCCCC3)C2)n1` (stereo not drawn) the figure was 62.5%; with `Cc1ccc(N2CCCC(NCc3nc(C)c(C)o3)C2)nn1` (stereo not drawn), -26.7%; with `CCCOCCN1CCC2(CC1)CC(=O)N(Cc1cc(F)cc(F)c1)C2`, 38.7%.
With `CCCc1cc(N2CCC(NCC3(O)CCN(C)CC3)CC2)nc(C)n1` the figure was 51.2%; with `CN(C)C(=O)CN1CCc2ncnc(NC3CCC3)c2CC1`, -76.8%; with `CC(C)(C)OC(=O)NC1CCCN(Cc2cccs2)C1` (stereo not drawn), 25.8%.
With `COc1ccc(C(NCc2cccc(C#N)c2)C(C)C)cc1` (stereo not drawn) the figure was -11.2%; with `Cc1cc(-c2c[nH]nc2C2CCCCN2C(=O)c2ccccc2)on1` (stereo not drawn), -6.99%; with `CN(C)C(=O)N1CCC(C2C(=O)Nc3ccccc32)CC1` (stereo not drawn), 60%.
Regarding `CN1CCN(Cc2cccnc2)C2(CCN(c3ncccn3)C2)C1=O` (stereo not drawn), the INHIBITION is -162%.
With `COCCN1CCC(CNC(=O)C2(c3ccccc3)CCC2)C1` (stereo not drawn) the figure was -0.505%; with `C1CC(c2nnc(CN3CCCC3c3noc(C4CC4)n3)o2)C1` (stereo not drawn), 53.5%.
Take `Cc1cc(C(N)=O)nc(C2(C)CCCN2Cc2cnn(C)c2C)n1` (stereo not drawn): the INHIBITION is recorded as -80.5%.
Consider `O=C(O)c1cc(-c2ccc3c(c2)OCO3)cc(S(=O)(=O)NC2CC2)c1`, for which the INHIBITION is reported as -33.6%.
As for `NC(CC1CCCC1)c1ccc(Oc2ccccc2)cc1` (stereo not drawn), the INHIBITION turned out to be 79.9%.
In the case of `Cc1cccc(NC2CCc3c2[nH]c(=O)n(C2CCCCC2)c3=O)c1C` (stereo not drawn), the INHIBITION was -28.8%.
With `Fc1ccccc1CNc1ccnc(C2CCNCC2)c1` the figure was 66.5%; with `Cc1cccc(CN2C[C@@H](CN3CCCN(C)CC3)[C@@H](CO)C2)n1`, -29.5%.
With `Cc1ncc(CN(C)CCO)c2cc(C(=O)c3ccc(Br)cc3)oc12` the figure was 49.9%; with `Cc1ncc(-c2ccnc(N3CCC[C@@H]3CO)n2)c(-c2cccnc2)n1`, -23.8%.
